Rows were chosen to be rich in hits. Some 21% of all compounds tested hit in one or more screens of this group.
Cycloheximide cs – counter-screen hit for Shiga toxin inhibitors, cycloheximide. cell reporter, cycloheximide protein synthesis inhibition counterscreen. max response, %. actives 12% (n = 300,000). AID 2314; in the data active means max response mostly above about 13%, no sharp cut-off; inactive means mostly below about 14%; further: read at 38.3 µM for the half of the compounds with a filed dose; 0% is about no effect
Shiga inhibitor – inhibitors of Shiga toxin in Vero cells | inhibition, % at 38.7 µM | AID 2315 | actives 9.2% (n = 290,000) | Vero cells, Shiga toxin protein synthesis inhibition reporter; in the data active means inhibition mostly above about 28%, no sharp cut-off; inactive means mostly below about 43%; further: 0% is about no effect
Pf growth 96h – P. falciparum growth inhibition at 96 hours. P. falciparum luciferase reporter growth, 96 h. Potency, µM (doses to about 28.7 µM), without a hit: at the top dose activity change, negative = inhibition, hits mostly inhibitors. actives 6.9% (n = 320,000). AID 504834; further: potency means the concentration at half of the fitted maximal effect; on the % scale 0 is the no-effect control and ±100 the full control effect
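Erythrocytes infected with luciferase-expressing P. falciparum were dispensed at 2% hematocrit and 0.05% parasitemia (final), then incubated with compounds 96 hours at 37 C in 5% CO2. Luminescence after detection reagent addition reported growth.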
Pf growth 48h – P. falciparum growth inhibition at 48 hours (one generation); Potency, µM (titrated, usually from 28.7 µM), for the others: at the top dose activity change, negative = inhibition, hits mostly inhibitors; P. falciparum luciferase growth in erythrocytes, 48 h; actives 5.9% (n = 310,000); AID 504832; further: potency means the concentration at half of the fitted maximal effect; on the % scale 0 is the no-effect control and ±100 the full control effect
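Compounds are pin-transferred into medium, infected erythrocytes (2% hematocrit, 0.1% parasitemia final) are added, and plates sit one parasite generation at 37 C in 5% CO2. Detection reagent is then added and luminescence measured.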
The depositor's hits bear a star; ? = inconclusive; · = no result shown; + = active, no number; [ ] = another dose, or the depositor's remark. Unless noted, the call rests on the fitted dose curve; in most records, active means well fitted inhibition curve with a large enough effect; inconclusive means small, poorly fitted or top-dose-only effect, or another doubt; inactive means no such curve, though single readings can be large or run the other way.

SMILES | Cycloheximide cs | Shiga inhibitor | Pf growth 96h | Pf growth 48h
CC1CCCN(C(=O)CCCC(=O)N2CCCC(C)C2)C1 (stereo not drawn) | 1.0 | -19.0 | -15.9% | 0.9%
CC(=O)Nc1ccc(NC(=S)NC(=O)/C=C/c2ccco2)cc1 | -3.7 | · | ? | 0.9%
COc1ccc2cc(/C(C)=N/NC(=O)C3CC3)ccc2c1 | 26.3* | 48.5* | -28.1% | 42.9%
COC(=O)c1ccc(NC(=O)CN2CCOCC2)cc1 | 11.1 | 38.5 | 27.7% | 25.7%
CCC(C)CC(C)CC(C)C(=O)/C=C(/O)C(C)CC(C)C/C=C/C(C)C(O)C(C)C(O)CC1CCC(C)(C)O1 (stereo not drawn) | -14.0 | -12.2 | · | ·
CCOc1cccc(/C=N/NC(=O)c2cccnc2)c1O | 21.2* | 32.6 | ? | ?
Cc1nn(-c2ccccn2)c(C)c1Oc1ccccc1O | 9.5 | 20.4 | 2.62µM* | ·
CSCCC(NC(=O)c1cccc(C)c1)C(=O)OCC(=O)Nc1c(C)nn(-c2ccccc2)c1C (stereo not drawn) | · | · | 48.9% | 8.5%
Cc1ccc(C(=O)CN2C(=O)c3ccccc3S2(=O)=O)cc1 | -1.7 | -17.7 | 75.9% | 3.7µM*
Cc1c(Cl)cccc1NC(=S)NNc1ncc(C(F)(F)F)cc1Cl | -5.5 | -11.8 | 9.28µM* | ·
Cc1cccc(C(=O)NNC2=CC(=O)CC(C)(C)C2)c1O | 16.4* | 64.9* | 40.6% | 25.2%
Cc1ccc(-c2c[n+](Cc3ccc(Cl)cc3)c3n2CCC3)cc1 | -2.6 | 12.3 | 0.294µM* | 0.928µM*
Cc1ccc(-c2nnc(NCc3nc4ccccc4[nH]3)c3ccccc23)cc1S(=O)(=O)N1CCOCC1 | -3.9 | -7.6 | 2.62µM* | 11.7µM*
Cc1ccc(C2(C)NC(=O)N(CC(=O)NNC(=O)c3ccccc3F)C2=O)cc1 (stereo not drawn) | · | · | 8.7% | 28.6%
Cc1cc(C(=O)Cn2nc(C(=O)O)c3ccccc3c2=O)c(C)n1-c1ccc(OC(F)F)cc1 | 3.6 | 19.0 | ? | ?
O=C(c1cccc(-c2ccc(O)cc2)c1)N1CCN(c2ccc(F)cc2)CC1 | -4.8 | 32.2 | ? | ?
COc1ccc(-c2nc(CSCC(=O)NCCCN3CCCC3=O)c(C)o2)cc1OC | -3.1 | -8.1 | 9.6% | 8.5%
CC(C)CC(c1nnnn1Cc1cccs1)N1CCN(c2nc3ccccc3s2)CC1 (stereo not drawn) | 20.0* | -11.0 | 0.8% | 11.7µM*
COc1ccc(CN2CCNC(=O)C2CC(=O)NC2CCCCC2)c(OC)c1 (stereo not drawn) | -2.0 | -2.0 | 9.28µM* | -16.8%
Cc1cc(C(=O)CSc2nnc(-c3ccco3)o2)c(C)n1-c1ccc2c(c1)OCCO2 | 4.3 | 7.2 | 11.7µM* | ·
C=CCN(c1ccccc1OC)S(=O)(=O)c1cccc(C(=O)Nc2nnc(C3CC3)s2)c1 | · | · | 9.28µM* | 10.4µM*
COc1ccc(Br)cc1CNC(=O)C1CCCN(c2nc3ccccc3o2)C1 (stereo not drawn) | -5.0 | -6.3 | 5.86µM* | 4.3%
c1ccc2nc(-c3ccc4c(c3)OCO4)ccc2c1 | 54.5* | 70.5* | 240.1% | 291.6%
COc1ccc(NC(=O)CSc2nc3ccccc3c3nc4ccccc4n23)cc1 | -0.6 | -11.9 | ? | 18.8%
CN(c1ccc(C(=O)N2CCCCC2)cc1)S(C)(=O)=O | -2.6 | -15.8 | 44.3% | 6.8%
SMILES | Cycloheximide cs | Shiga inhibitor | Pf growth 96h | Pf growth 48h
O=C(O)c1ccc(/C=C2\SC(=S)N(Nc3ccccc3)C2=O)cc1 | 23.6* | 79.8* | ? | -24.3%
O=C(O)Cn1c(C(=O)Nc2nc(-c3ccccc3Cl)cs2)cc2ccccc21 | -6.0 | 8.4 | ? | -14.1%
O=C(Nc1ccc2c(c1)OCO2)c1c[nH]c(=O)n(-c2ccc(F)cc2)c1=O | 15.6* | 18.7 | ? | ?
CSCCC(NS(=O)(=O)c1ccc2c(c1)OCCO2)C(=O)N(C)Cc1ccccc1F (stereo not drawn) | · | · | ? | 11.7µM*
CCN1CCN(C(=O)C2CCN(S(=O)(=O)c3ccc(SC)cc3)CC2)CC1 | 11.4 | -7.7 | 10.4% | -18.8%
OC1(c2ccc(Cl)cc2)CCN(Cc2nc(-c3cnccn3)no2)CC1 | -2.8 | 6.6 | ? | 9.3%
O=C1OC(Cc2ccccn2)C(=O)C1=C1SCCS1 (stereo not drawn) | 29.5* | + | 13.1% | 5.2%
CCCNS(=O)(=O)c1ccc(CCC(=O)Nc2ccc3c(c2)OCCO3)cc1 | -3.9 | 18.2 | ? | ?
Cc1ccc(NC(=O)CN(c2ccccc2)S(=O)(=O)N(C)C)cc1 | -4.9 | 2.7 | 2.3% | 1.8%
CN(C)c1ccc(/C=N/NC(=O)c2ccn(C)n2)cc1 | 32.9* | 33.9* | 116.5% | 189.5%
CCc1cc(C(=O)Cc2ccc(F)cc2)c(O)cc1O | -5.3 | -7.7 | 68.8% | ?
O=c1[nH]c(CN2CCN(C/C=C/c3ccccc3)CC2)nc2ccccc12 | -3.6 | 8.4 | · | -18.4%
O=C(Nc1ccccc1)c1[nH]ncc1[N+](=O)[O-] | 6.9 | 24.9 | 33.8% | ·
COc1ccc(C)cc1NC(=O)CCN1CCN(c2ccccc2F)CC1 | -1.7 | -8.7 | ? | ?
S=C(NCCC(c1ccccc1)c1ccccc1)Nc1ccccc1Cl | -2.2 | -8.0 | 4.65µM* | ?
COc1ccc(NC(=O)c2cc3ccccc3oc2=O)c(OC)c1 | 50.7* | 133.1* | ? | ?
Cc1cc(C)cc(-c2nnc(SCC(=O)Nc3cc(C)on3)o2)c1 | · | · | ? | 3.5%
COCCNC(=O)Nc1ccc2nc(-c3cccs3)c(-c3cccs3)nc2c1 | -1.5 | -10.3 | ? | ·
Cn1cc(Br)c(C(=O)Nc2ccc3c(C(F)(F)F)cc(=O)oc3c2)n1 | 0.6 | 10.5 | -22.3% | 3.9%
Cc1cc(N2CCN(C)CC2)ccc1NC(=O)c1ccc(-c2ccc(Cl)cc2)o1 | · | · | 4.15µM* | ?
O=c1[nH]cccc1-c1nc2ccccc2[nH]1 | 21.5* | 54.6* | 100.4% | -23.0%[0.00184 µM]
CC(=O)Oc1ccc(-c2nc(-c3cccnc3)no2)cc1 | 38.9* | 41.2* | 29.7% | 120.7%
Cc1cccc(-n2ccc(=O)c(C(=O)Nc3ccc(S(=O)(=O)N4CCOCC4)cc3)n2)c1 | 10.4 | -8.6 | 11.7µM* | -28.6%
CCCCN1CCc2c(c3ccccc3n2Cc2ccccc2)C1 | -3.4 | -8.0 | 6.57µM* | 10.4µM*
O=C(CSc1nc2ccccc2s1)NC(=O)NCc1ccco1 | 19.1 | 34.8 | 34.1% | 0.0%
SMILES | Cycloheximide cs | Shiga inhibitor | Pf growth 96h | Pf growth 48h
O=C(CSc1nc2ccccc2c(=O)n1Cc1ccco1)Nc1cccc(O)c1 | 19.0* | 42.7 | 13.1µM* | 10.8%
COCc1cc(C)nc(NC2CCCCC2)c1C#N | 5.1 | -4.2 | -26.9% | 3.7µM*
CCOC(=O)NC(=O)C(=CNc1ccccc1C)C(=O)NC(=O)OCC | -3.9 | -18.1 | -1.0% | 11.5%
CCCCC(CC)C(=O)Nc1cc(C(=O)NCc2ccc(C)cc2)ccc1N1CCC2(CC1)CC(c1ccccc1)=NO2 (stereo not drawn) | -3.0 | 0.8 | 2.08µM* | 3.29µM*
O=C(NCCCCNC(=O)c1ccccc1Cl)c1ccccc1Cl | 0.9 | -19.5 | 14.5% | 0.0%
Cc1occc1C(=O)N1CCN(c2ccccc2)CC1 | -0.7 | -7.7 | -12.0% | 13.5%
C/C(=N\NC(=S)NCc1ccccc1)c1ccc(C#N)cc1 | -1.5 | -5.2 | -2.1% | ?
